Experimental data from paper PMC12136788.
Substitutions are numbered along the chain they refer to. Over roughly 24,000 sequences, “enrichment r” has its median near 0.99; the highest 2% begin near 3.7. The full list was thinned out, with the highest values kept by preference.

T1: UNK ZnF1-3 (human, UniProt Q9C0B0 31-174)
T1 sequence: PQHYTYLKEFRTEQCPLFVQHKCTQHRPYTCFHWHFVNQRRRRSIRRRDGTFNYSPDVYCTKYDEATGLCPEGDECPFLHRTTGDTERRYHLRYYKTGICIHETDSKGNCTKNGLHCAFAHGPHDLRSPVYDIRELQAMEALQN

B1: chr14:76906223:76906224:+_ENSMUSG00000022010_ENSMUST00000022587|mus_mus|FALSE|FALSE (ssRNA)
RNA: GGGAGUUCUACAGUCCGACGAUCCACUUCCUCCCUCACCGCAUACAUCAAAUGGCUUUUCACCAGAUCCAUAGCUUGCUCUAUUUUGUUGUCGAUAGCUACCACACUUGCACCAGAGCUAUUGUCAAGUCUCACGGAAGCGUUCAACAGAGGAUUGAGCAUCA
B2: 77377103_77377223_5427_3pUTR_ENSG00000048649_ENST00000308488|human|control|control (ssRNA)
RNA: GGGAGUUCUACAGUCCGACGAUCUACAGUCCACCCAGGCCUUAAGAAAGACCACAUUCAUUUCACUAAUAACUCUCCAUCAGACACAAUAUAUUUGAGGCCACCUUAUUACCACUGCAUAAAGCUUAUUUAAAAAAAUUUGUUCAACAGAGGAUUGAGCAUCA
B3: chr1:71529667:71529668:-_ENSG00000132485_ENST00000254821|hu_hu|FALSE|FALSE (ssRNA)
RNA: GGGAGUUCUACAGUCCGACGAUCUUGUCACUGGAAAUACUGUUAAGAGAAACCUUUUUAUUUUUUAAACCAGAAAACAAACUAAAGCUCAUGUGACCAGAUUUUAAUUUUGAGAAAUAAACUCCAAAAGCAUUUUAAGCCAUACAACAGAGGAUUGAGCAUCA
B4: chr2:32530853:32530854:+_ENSG00000119820_ENST00000437765|hu_mus|FALSE|FALSE (ssRNA)
RNA: GGGAGUUCUACAGUCCGACGAUCUUCAGAAUUCUGACCAAAAAAAAGAAAAAAAAAUCCCAGAUAACUGCAAUUACUUAAAUACAAAAAAUAUUGUUUUAAAAAGACUUUAAGCCUGCCUCUCUAUCUGGAAUGUAUAAAAUUCAACAGAGGAUUGAGCAUCA
B5: chr1:109605425:109605426:-_ENSG00000197780_ENST00000461096|hu_mus|FALSE|FALSE (ssRNA)
RNA: GGGAGUUCUACAGUCCGACGAUCUUUAAUCAACUCUCCGUUCUCACAAUUAAAGUACUUACAUUUCCGUCACUAGAGCACAGCCAGAAACACCUGGGCUGGCAUCGGCUCUUUAAGCCCUGCCGUUCCCACUACUGAGGCAUUCAACAGAGGAUUGAGCAUCA
B6: chr14:76904430:76904431:+_ENSMUSG00000022010_ENSMUST00000022587|mus_mus|mus_mus_mus_hu_True|58_108 (ssRNA)
RNA: GGGAGUUCUACAGUCCGACGAUCUGCUGGAAAAAAAACCCUCGUGGAAAAAAAGAGGGAACACCAGCAGCCUUGUACAAACUAGAUAAAAUCUUCUGGCUUUCCGCAGCCCAGGGAGAAACAGAAAACGGCAGCCCUAAUUUACAACAGAGGAUUGAGCAUCA
B7: 55618536_55618656_2401_CDS_ENSG00000126787_ENST00000247191|human|control|control (ssRNA)
RNA: GGGAGUUCUACAGUCCGACGAUCAACAUCUGAAAUUCCUUCUUUUUUGUUAGUAUUAAUAUCAUCUGCUACUCCACCAGCAAGAAGAGGCAAACUCAUUCUCUCACUGGAUAAACAAUCCACCUUCAAGUCUGUCUUAUUUACCAACAGAGGAUUGAGCAUCA
B8: chr9:108650075:108650076:+_ENSMUSG00000032601_ENSMUST00000035220|mus_mus|FALSE|FALSE (ssRNA)
RNA: GGGAGUUCUACAGUCCGACGAUCAGCAAUUUGUUUAUGUAAACAGCACAGAGGUUAAACAAAACAAAACAAAACAAAAACCUACUAAAUACAAACAACAAAAACCCUAACCCAGAUAACCUUUCCUGGCUACUACUGGAAAGACAACAGAGGAUUGAGCAUCA
B9: chr5:143665338:143665339:-_ENSMUSG00000029580_ENSMUST00000100497|mus_hu|FALSE|FALSE (ssRNA)
RNA: GGGAGUUCUACAGUCCGACGAUCCACCUUCACCGUUCCAGUUUUUAAAUCCUGAGUCAAGCCAAAAAAAAAAAAAAAACCAAAACAAAACAAAAAAAACAAAUAAAGCCAUGCCAAUCUCAUCUUGUUUUCUGCGCAAGUUAGCAACAGAGGAUUGAGCAUCA
B10: 39249924_39250044_1625_CDS_ENSG00000115904_ENST00000402219|human|control|control (ssRNA)
RNA: GGGAGUUCUACAGUCCGACGAUCACUCCGGUACUGUAAAGAUAUCAAUGCUGCCAUCCAAUUGUUUUUCUCUUCAGCUGACUUGGCAGAAAAUAUAACACUAUUUUCAUCUUUUAAAAUUAUUUCAAAAGCAUGCUUGUAUUCCAACAGAGGAUUGAGCAUCA
B11: chr3:124025330:124025331:+_ENSMUSG00000044528_ENSMUST00000058994|mus_mus|FALSE|FALSE (ssRNA)
RNA: GGGAGUUCUACAGUCCGACGAUCGUUUAAUCUUAAUUCCCACCACCACUCAUACCGCUGCCAACCCUUAAAAACACAUUAGACAAUAACAAUAGCAAUAUUUAAAAAAGCACGACCCGUUCUGAAAAACAGAAACUCUCUAGCCAACAGAGGAUUGAGCAUCA
B12: 24817595_24818005_4380_CDS_ENSG00000090905_ENST00000315183|human|control|control (ssRNA)
RNA: GGGAGUUCUACAGUCCGACGAUCCUGAUGGAGUGGCUGCUGCUGAGAUGGUGGAGUCUGCUGCUUCACCAACAGGUUUGGAUCAAGUUGACGAGAUUGUUGCAUCAUUUGCUGCUGCACACUAAGAGGUCGACCCUGCUGGUCCAACAGAGGAUUGAGCAUCA
B13: chr10:33190432:33190433:-_ENSG00000150093_ENST00000302278|hu_mus|hu_hu_hu_mus_True|1_48 (ssRNA)
RNA: GGGAGUUCUACAGUCCGACGAUCUACAUUUUCCAAACCUGCAUGUGAAUAAAACCCUGGCCACAGAGCCCCAAAACUACCCUACUGUGACUAUGGAGCUGCUGCUGUGAGCUUGGUGUUGCAAAAUCCGCCUGAGUCAGUACUCAACAGAGGAUUGAGCAUCA
B14: 17505014_17509309_214_5pUTR_ENSMUSG00000019370_ENSMUST00000019514|mouse|control|control (ssRNA)
RNA: GGGAGUUCUACAGUCCGACGAUCCAUGGCGAGGCACCGGUAUCCGGAGCUCGGGGAUCGAGGUUACUCUGGCGGCGGCAGCAGCUGCAGCAGCUCGAGCUCCGCCGCGCGUCCGCGCCUCCACACUCUUUGCCCGCAGCGCGCCAACAGAGGAUUGAGCAUCA
B15: chr8:80553714:80553715:+_ENSG00000104435_ENST00000220876|hu_mus|motif|central (ssRNA)
RNA: GGGAGUUCUACAGUCCGACGAUCAGCCUCCAGCUUUUUCUGAAUCUCCUCCAGAGACAGGUCUUUCUUCUUUGGAGAAGCGGGAGUUCGUGGAGCUUCUGAGAUGGGAGAUGGUGGCUUCAAGAUCAGCUCAAAAGCCUGGCCCAACAGAGGAUUGAGCAUCA
B16: chr11:100577090:100577091:-_ENSMUSG00000019173_ENSMUST00000107364|mus_hu|motif|central (ssRNA)
RNA: GGGAGUUCUACAGUCCGACGAUCCUGCACUGACCCCACUGUCCCCAUAUACAAGGGUUGGGGGGCAAGAGCAUGUGGCGGCUCCCAGCAAGGGAAAAUGGGAGAGCAGUAGAAAGGGGAGGAAGUGGGAAGAGCAGAAGAUCACAACAGAGGAUUGAGCAUCA
B17: chr1:89687925:89687926:+_ENSMUSG00000026289_ENSMUST00000027512|mus_hu|FALSE|FALSE (ssRNA)
RNA: GGGAGUUCUACAGUCCGACGAUCCCAGGACAGGGCUGCAGGAGCCCAUGUGCUUCUUCUGAGGAGGGCACUGGGGUCCUCCCAGCCCUGAGAGCCCCGUCAGUACUGUGCCCACAGCACAGCUUUGCAUCCUUUGUCCACACUCAACAGAGGAUUGAGCAUCA
B18: chr3:33038425:33038426:-_ENSG00000170266_ENST00000307363|hu_mus|FALSE|FALSE (ssRNA)
RNA: GGGAGUUCUACAGUCCGACGAUCGGUGGGAGGUCAGGCAAGGCGGGGCUGCAAAGUCACCAGCAGGGUACACACAUUCCAGAAAUGUAGCUUCCAUUCUAGCACAACAAAGGUGAUCCGUGUAACCAGAGUAGAGCUGUGCUCCAACAGAGGAUUGAGCAUCA
B19: 105885974_105886094_2527_3pUTR_ENSG00000135966_ENST00000393359|human|control|control (ssRNA)
RNA: GGGAGUUCUACAGUCCGACGAUCCAGCAGCGUGUGAAAGAGUUGCUGGCGGUGGGGUGGGUCUCGGCCCUCGGAGCACCACAGGCAGUAGUCCUCGGCCGCUGCAAAGUCCUGCAGCUCGUGCACCAGGAUAUGCAGCGCCUUCAACAGAGGAUUGAGCAUCA
B20: chr11:30000241:30000242:-_ENSMUSG00000020315_ENSMUST00000011877|mus_hu|FALSE|FALSE (ssRNA)
RNA: GGGAGUUCUACAGUCCGACGAUCUAUUUCCAACACAGCCUCACAAAAUUGAGGAACAGUUUAAAUACUGAGAUCUAAUCUAUAUAAUUUCAUUAAAAAAAAAAUCUGGCCUUCCCUCUGCACCUCAAACUUUUGUAACUUGGACAACAGAGGAUUGAGCAUCA
B21: chr18:77179482:77179483:+_ENSMUSG00000090000_ENSMUST00000026487|mus_mus|FALSE|FALSE (ssRNA)
RNA: GGGAGUUCUACAGUCCGACGAUCAAGUAUGCUCCAAUCCGGGAGUGCUCCUGCCUCUGAUAAUCUGAUCUACAAGUGCAACUACAAUUAAAAAAAAAAAAAAAUCAGAUAGAUAGAAACUCUGGUUUUAUUGUCAACUUUACUCAACAGAGGAUUGAGCAUCA
B22: chr10:112657927:112657928:+_ENSG00000150593_ENST00000280154|hu_hu|FALSE|FALSE (ssRNA)
RNA: GGGAGUUCUACAGUCCGACGAUCCAGAAAUGCCUUGUACCCAAAACAAGUGCUUAAAAAAAAAAAAAAAAAAAACUUGUGCUAACAACUCUUACAAUUCAGAUAUAUAUUUUUAUAACAUCUAAGACUGCAAGAGUUCUUAUACAACAGAGGAUUGAGCAUCA
B23: chr17:65740002:65740003:+_ENSG00000130935_ENST00000581375|hu_hu|hu_hu_hu_mus_False|8_8 (ssRNA)
RNA: GGGAGUUCUACAGUCCGACGAUCAACAAAUCUUUCUUCCCUGGACGAACAGGAAGAUUCAUAUUAAAAAAAAUAUAUAUCCAUCAAGUUAGGUGUGGUGGCCACACCUUUACUCCCAGCACUUUGGGAAUAUAAUCUCUGAGUCAACAGAGGAUUGAGCAUCA
B24: chr10:112657927:112657928:+_ENSG00000150593_ENST00000280154|hu_hu|motif|central (ssRNA)
RNA: B22 RNA with U82G, A83G
B25: chr11:30000241:30000242:-_ENSMUSG00000020315_ENSMUST00000011877|mus_hu|motif|central (ssRNA)
RNA: B20 RNA with U75G, A76G, U80G, A81G

target: T1, UNK ZnF1-3; experiment: nsRBNS (natural sequence RNA bind-n-seq); RBNS binding buffer (assumed for nsRBNS): 25 mM Tris pH 7.5, 150 mM KCl, 3 mM MgCl2, 0.01% Triton X-100, 500 ug/ml BSA, 20 U/ml SUPERase-In, 4 C; UNK is unkempt and MSI1 is Musashi-1; names of the RNAs are library labels; protein concentration not given here; high values mean tight binding

| Binder | binding signal [enrichment R] |
| --- | --- |
| B1 | 1.04 |
| B2 | 3.78 |
| B3 | 1.66 |
| B4 | 4.78 |
| B5 | 0.922 |
| B6 | 2 |
| B7 | 1.29 |
| B8 | 4.03 |
| B9 | 2.75 |
| B10 | 1.14 |
| B11 | 4.17 |
| B12 | 0.736 |
| B13 | 1.02 |
| B14 | 0.975 |
| B15 | 1.22 |
| B16 | 1.93 |
| B17 | 0.419 |
| B18 | 1.42 |
| B19 | 0.509 |
| B20 | 4.16 |
| B21 | 2.98 |
| B22 | 3.61 |
| B23 | 1.12 |
| B24 | 4.04 |
| B25 | 3.58 |
